Results filed as inconclusive are left out. Calls of active or inactive are those of the source. Rule for the calls: active = hit-call score of the fitted dose curve at least 0.9, where 1 is the maximum; inconclusive = response in the unintended direction; inactive = score below 0.9.

One may read the AC50 as the concentration giving half of the maximal activity seen.

The target in assay [1] is human Androgen Receptor (AR), AR (gene 367) (UniProt P10275). Put plainly: NVS_NR_hAR: NovaScreen (NVS) Nuclear Receptor Binding Assay for human Androgen Receptor (AR) (AID 2283332). In outline:
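Actives from a duplicate 25 uM single-point screen went on to concentration series. Read-out after 20 h was scintillation counting of displaced radioligand in LnCAP extract, with DMSO as baseline.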

Assay [2] has as its target Voltage-gated inwardly rectifying potassium channel KCNH2 (Homo sapiens) (UniProt Q12809). Nature of the assay: NVS_IC_hKhERGCh: NovaScreen (NVS) Ion Channel Assay for human Potassium Channel ERG (KhERGCh) (AID 2283333). Put shortly: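 Cell-free radioligand competition binding on hERG protein extracted from CHO cells, read by filter-based scintillation counting 0.75 h after dosing. Primary screen at 25 uM in duplicate, actives followed in concentration series. Signal loss fitted versus DMSO.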

The target in assay [3] is rat Glycine Receptor, Strychnine-sensitive (GlyRStrySens), Glra1 (gene 25674) (UniProt P07727). Nature of the assay: NVS_LGIC_rGlyRStrySens: NovaScreen (NVS) Ligand-Gated Ion Channel Assay for rat Glycine Receptor, Strychnine-sensitive (GlyRStrySens) (AID 2283341). Put shortly: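 Radioligand displacement on rat spinal cord membranes, 1 hr, filter scintillation read-out. Single-concentration duplicate screen at 25 uM; chemicals meeting threshold (e.g., 30% inhibition) rerun in concentration-response up to 50 uM. Loss of binding fitted versus DMSO.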
Chain of rat Glycine Receptor, Strychnine-sensitive (GlyRStrySens), Glra1 (gene 25674) (P07727 whole entry, looked up): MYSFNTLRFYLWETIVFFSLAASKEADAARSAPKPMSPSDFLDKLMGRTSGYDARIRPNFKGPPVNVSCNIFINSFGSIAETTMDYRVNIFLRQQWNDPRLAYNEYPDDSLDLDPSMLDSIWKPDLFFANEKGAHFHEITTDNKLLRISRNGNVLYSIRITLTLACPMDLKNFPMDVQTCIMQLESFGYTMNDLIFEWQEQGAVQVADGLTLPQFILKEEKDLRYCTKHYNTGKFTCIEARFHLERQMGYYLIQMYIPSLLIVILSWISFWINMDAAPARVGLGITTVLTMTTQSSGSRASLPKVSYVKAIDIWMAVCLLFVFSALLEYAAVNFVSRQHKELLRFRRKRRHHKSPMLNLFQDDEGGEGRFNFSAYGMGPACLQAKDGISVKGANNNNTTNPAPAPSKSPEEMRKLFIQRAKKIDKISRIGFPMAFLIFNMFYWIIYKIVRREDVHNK

Assay [4] has as its target Bile acid receptor (Homo sapiens) (UniProt Q96RI1). Put plainly: NVS_NR_hFXR_Agonist: NovaScreen (NVS) Nuclear Receptor Binding Assay for human Farnesoid X Receptor Agonism (FXR) (AID 2283347). Put shortly: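 Cell-free TR-FRET binding assay with extracted human FXR protein, agonist format, read 1 h after dosing. Primary screen at 25 uM single concentration in duplicate, actives retested in concentration series; gain of signal versus DMSO.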

Chain of human Androgen Receptor (AR), AR (gene 367) (P10275 whole entry, looked up): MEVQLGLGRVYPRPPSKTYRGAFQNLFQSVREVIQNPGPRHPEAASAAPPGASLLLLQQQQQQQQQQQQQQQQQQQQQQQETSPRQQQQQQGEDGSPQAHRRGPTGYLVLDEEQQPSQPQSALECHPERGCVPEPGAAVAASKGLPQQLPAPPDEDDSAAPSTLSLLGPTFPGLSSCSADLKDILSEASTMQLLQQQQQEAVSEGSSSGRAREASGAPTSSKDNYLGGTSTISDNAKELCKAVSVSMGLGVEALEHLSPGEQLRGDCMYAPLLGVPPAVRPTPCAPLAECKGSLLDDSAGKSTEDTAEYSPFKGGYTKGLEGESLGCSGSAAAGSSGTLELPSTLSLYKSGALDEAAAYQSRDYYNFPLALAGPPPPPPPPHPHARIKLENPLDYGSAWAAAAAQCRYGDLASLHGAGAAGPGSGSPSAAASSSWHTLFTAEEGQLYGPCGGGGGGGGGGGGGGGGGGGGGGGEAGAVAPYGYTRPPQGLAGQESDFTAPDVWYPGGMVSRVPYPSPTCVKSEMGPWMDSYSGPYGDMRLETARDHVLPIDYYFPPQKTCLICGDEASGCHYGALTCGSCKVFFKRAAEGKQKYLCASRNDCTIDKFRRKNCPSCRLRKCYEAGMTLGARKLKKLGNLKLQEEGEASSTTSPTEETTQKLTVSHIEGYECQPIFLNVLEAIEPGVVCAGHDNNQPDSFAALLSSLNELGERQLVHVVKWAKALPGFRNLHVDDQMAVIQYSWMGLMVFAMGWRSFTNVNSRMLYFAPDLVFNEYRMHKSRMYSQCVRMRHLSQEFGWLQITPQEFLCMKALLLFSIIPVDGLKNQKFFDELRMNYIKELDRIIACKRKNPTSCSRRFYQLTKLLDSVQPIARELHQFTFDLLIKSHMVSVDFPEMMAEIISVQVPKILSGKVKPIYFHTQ
Chain of Bile acid receptor (Homo sapiens) (Q96RI1 whole entry, looked up): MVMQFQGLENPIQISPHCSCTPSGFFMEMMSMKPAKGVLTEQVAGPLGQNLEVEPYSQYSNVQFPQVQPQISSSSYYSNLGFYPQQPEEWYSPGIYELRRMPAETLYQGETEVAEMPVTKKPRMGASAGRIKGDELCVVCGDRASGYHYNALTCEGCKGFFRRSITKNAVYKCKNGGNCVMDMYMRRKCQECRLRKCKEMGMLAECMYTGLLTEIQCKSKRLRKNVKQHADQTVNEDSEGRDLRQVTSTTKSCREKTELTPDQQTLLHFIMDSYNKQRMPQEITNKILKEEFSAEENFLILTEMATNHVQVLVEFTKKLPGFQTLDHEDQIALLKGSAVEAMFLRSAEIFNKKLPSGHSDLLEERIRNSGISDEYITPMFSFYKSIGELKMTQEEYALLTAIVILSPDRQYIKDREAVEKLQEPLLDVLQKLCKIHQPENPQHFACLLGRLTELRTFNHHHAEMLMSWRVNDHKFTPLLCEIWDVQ
Chain of Voltage-gated inwardly rectifying potassium channel KCNH2 (Homo sapiens) (Q12809 whole entry, looked up): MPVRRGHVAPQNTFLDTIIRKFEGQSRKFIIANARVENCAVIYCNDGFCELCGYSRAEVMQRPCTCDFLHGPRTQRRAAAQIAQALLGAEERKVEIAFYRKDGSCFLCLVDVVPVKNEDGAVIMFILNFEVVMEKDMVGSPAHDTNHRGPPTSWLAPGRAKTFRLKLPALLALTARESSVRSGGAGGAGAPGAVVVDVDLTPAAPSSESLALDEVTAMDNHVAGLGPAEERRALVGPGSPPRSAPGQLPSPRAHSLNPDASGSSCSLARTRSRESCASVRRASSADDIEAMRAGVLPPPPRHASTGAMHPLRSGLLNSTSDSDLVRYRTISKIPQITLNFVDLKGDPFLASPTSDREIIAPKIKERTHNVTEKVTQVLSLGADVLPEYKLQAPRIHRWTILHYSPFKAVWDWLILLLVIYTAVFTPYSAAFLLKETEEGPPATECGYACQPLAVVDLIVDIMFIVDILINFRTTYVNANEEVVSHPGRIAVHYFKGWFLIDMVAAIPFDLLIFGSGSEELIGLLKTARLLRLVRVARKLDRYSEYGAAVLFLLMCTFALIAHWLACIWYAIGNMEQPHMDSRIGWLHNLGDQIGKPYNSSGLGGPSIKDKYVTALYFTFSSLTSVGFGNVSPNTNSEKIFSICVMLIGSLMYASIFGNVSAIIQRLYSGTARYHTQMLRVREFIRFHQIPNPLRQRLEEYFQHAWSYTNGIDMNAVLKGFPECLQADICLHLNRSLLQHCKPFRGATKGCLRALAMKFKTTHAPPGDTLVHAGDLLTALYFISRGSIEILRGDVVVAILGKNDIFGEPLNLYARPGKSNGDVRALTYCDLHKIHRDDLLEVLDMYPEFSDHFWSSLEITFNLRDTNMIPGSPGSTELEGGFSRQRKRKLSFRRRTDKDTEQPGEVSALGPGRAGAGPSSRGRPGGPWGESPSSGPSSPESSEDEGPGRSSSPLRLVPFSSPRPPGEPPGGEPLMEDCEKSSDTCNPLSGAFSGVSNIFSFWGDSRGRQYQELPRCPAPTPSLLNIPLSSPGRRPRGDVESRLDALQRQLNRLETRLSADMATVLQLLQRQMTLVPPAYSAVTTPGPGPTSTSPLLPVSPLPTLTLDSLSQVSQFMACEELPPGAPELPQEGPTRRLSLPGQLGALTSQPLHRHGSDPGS

With `O=P(OCC(Br)CBr)(OCC(Br)CBr)OCC(Br)CBr` (configuration not stated), the AC50 in assay [1] is 6.63 µM (active).

For `CCCCCCCc1ccc(O)cc1`, the call in assay [1] was inactive. Moreover, in assay [2], the AC50 was 0.766 µM (active). In the case of `ClC(Cl)(Cl)c1ccccc1`, in assay [2], the outcome was inactive. `c1ccc(OP(Oc2ccccc2)Oc2ccccc2)cc1`: the compound was classed as inactive in assay [3]. In the case of `CC(C)(C)OOC(C)(C)C`, the compound was called inactive in assay [4]. `ClC1=C(Cl)C2(Cl)C3C(Cl)C(Cl)CC3C1(Cl)C2(Cl)Cl` (configuration not stated): in assay [4], the outcome was inactive.

(Values after PubChem BioAssay (EPA / NIEHS).)
